{
  "source": "PubChem BioAssay (NCATS)",
  "note": "Records with an inconclusive call do not appear. Entries that show only a call come without a potency. Activity calls are given as the source filed them. Calls come from the whole dose curve; as a rule, active = well fitted inhibition curve with a large enough effect in the repeat runs; inconclusive = weak or mixed curves; inactive = flat fitted curve, though single readings scatter.",
  "data": [
    {"target": "Cytochrome P450 2D6 (Homo sapiens) (UniProt P10635)", "sequence (P10635 whole entry, looked up)": "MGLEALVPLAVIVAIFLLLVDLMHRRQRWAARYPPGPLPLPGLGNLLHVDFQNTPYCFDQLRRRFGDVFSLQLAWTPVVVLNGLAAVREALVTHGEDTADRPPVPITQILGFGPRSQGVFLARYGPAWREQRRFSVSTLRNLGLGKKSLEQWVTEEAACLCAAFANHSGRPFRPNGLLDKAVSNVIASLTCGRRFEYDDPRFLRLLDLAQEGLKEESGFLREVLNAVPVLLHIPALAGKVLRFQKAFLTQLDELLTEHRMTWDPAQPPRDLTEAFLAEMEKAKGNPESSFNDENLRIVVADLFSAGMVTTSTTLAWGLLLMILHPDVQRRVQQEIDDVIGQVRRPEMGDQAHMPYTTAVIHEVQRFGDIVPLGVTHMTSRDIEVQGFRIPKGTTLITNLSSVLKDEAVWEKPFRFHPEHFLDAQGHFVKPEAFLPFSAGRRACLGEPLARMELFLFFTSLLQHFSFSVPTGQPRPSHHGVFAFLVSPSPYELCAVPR", "experiment": "Cytochrome P450 family 2 subfamily D member 6 (CYP2D6) small molecule antagonists: luciferase biochemical (cell-free) qHTS assay (AID 1645840); note: nearly all actives have a fitted effect of over 55% in size; note: potency is the fitted concentration of half-maximal effect", "conditions": "P450-Glo CYP2D6 enzyme, luciferin luminescence, 1 h; series mostly up to 57.4 µM", "procedure": "National Center for Advancing Translational Sciences [NCATS] Assay Overview: Cytochrome P450 (CYP) enzymes are membrane-bound hemeproteins that play a key role in metabolism of drugs and xenobiotics. Assaying the effect of chemicals on CYP isozymes is useful to minimize the adverse drug reactions and toxicities in drug development process. Chemical compounds were tested for their effect on CYP enzyme activities by using P450-Glo (TM) screening systems (Promega Corporation, Madison, WI). These systems provide a luminescent method containing proluciferin substrates and are converted to luciferin products by CYP isozymes. The luciferin products formed are detected with a luciferin detection reagent, and the amount of light produced is proportional to CYP activity. P450-Glo (TM) CYP2D6 screening system (Catalog. No. V9890) was used to detect the compounds that interfere in CYP2D6 activity.\nAssay Protocol Summary: Two ul of enzyme-substrate mix was dispensed into medium binding white/solid 1536-well plates (Greiner Bio-One North America Inc., Monroe, NC) using a Flying Reagent Dispenser (FRD, Aurora Discovery, San Diego, CA). […] The assay plates were incubated at room temperature for 10 min. Then 2 ul of NADPH regeneration solution was added to each well of the assay plates using an FRD and incubated at room temperature for 1 h. The reaction was stopped by adding 4 ul of detection reagent using an FRD and after 20 min incubation at room temperature, the luminescence signal was measured using a ViewLux plate reader (Perkin Elmer, Shelton, CT). Data were expressed as relative luminescence units.", "values": [
      {"compound": "CC1CC(OC(=O)C(O)c2ccccc2)CC(C)(C)N1C", "note": "(stereo not given)", "Potency": "inactive"},
      {"compound": "CC(C)(O)c1ccccc1CC[C@@H](SCC1(CC(=O)O)CC1)c1cccc(/C=C/c2ccc3ccc(Cl)cc3n2)c1", "Potency": "inactive"},
      {"compound": "N[C@@H](CSCCCO)C(=O)O", "Potency": "inactive"},
      {"compound": "O=C(O)[C@H](O)c1ccccc1", "Potency": "inactive"},
      {"compound": "NCC(=O)CCC(=O)O", "Potency": "inactive"},
      {"compound": "CC(O)CN(CCN(CC(C)O)CC(C)O)CC(C)O", "note": "(stereo not given)", "Potency": "inactive"},
      {"compound": "C[C@@H](O)[C@H](N)C(=O)O", "Potency": "inactive"},
      {"compound": "C[C@H](NC(CCc1ccccc1)C(=O)O)C(=O)N1CCC[C@H]1C(=O)O", "note": "(stereo not given in full)", "Potency": "inactive"},
      {"compound": "NC(=O)c1ncn([C@@H]2O[C@H](CO)[C@@H](O)[C@H]2O)n1", "Potency": "inactive"},
      {"compound": "O=c1cc[nH]c(=S)[nH]1", "Potency": "inactive"},
      {"compound": "O=C1c2c(O)cccc2Cc2cccc(O)c21", "Potency": "inactive"},
      {"compound": "CC1=C(/C=C/C(C)=C/C=C/C(C)=C/C(=O)O)C(C)(C)CCC1", "Potency": "inactive"},
      {"compound": "O=C1NC(=O)[C@@]2(CCOc3ccc(F)cc32)N1", "Potency": "inactive"},
      {"compound": "Nc1cc(=O)[nH]c(N)n1", "Potency": "inactive"},
      {"compound": "NC(CSCC(=O)O)C(=O)O", "note": "(stereo not given)", "Potency": "inactive"},
      {"compound": "CC(CN1c2ccccc2Sc2ccccc21)N(C)C", "note": "(stereo not given)", "Potency": "2.45 µM (active)"},
      {"compound": "CC(C)(C)C(=O)C(Oc1ccc(Cl)cc1)n1ccnc1", "note": "(stereo not given)", "Potency": "17.4 µM (active)"},
      {"compound": "CC1=C(CC(=O)O)c2cc(F)ccc2/C1=C\\c1ccc(S(C)=O)cc1", "note": "(stereo not given)", "Potency": "inactive"},
      {"compound": "OC[C@H]1O[C@@H](O[C@@H]2[C@@H](CO)O[C@](O)(CO)[C@H]2O)[C@H](O)[C@@H](O)[C@H]1O", "Potency": "inactive"},
      {"compound": "O=Cc1ccccc1C=O", "Potency": "inactive"},
      {"compound": "O=C(O)Cc1sc(-c2ccccc2)nc1-c1ccc(Cl)cc1", "Potency": "inactive"},
      {"compound": "O=C1O[C@H](CO)[C@@H](O)[C@H](O)[C@H]1O", "Potency": "inactive"},
      {"compound": "CC(C)(C)C(=O)NCCCC(=O)O", "Potency": "inactive"},
      {"compound": "CCN(CC)C(C)CN1c2ccccc2Sc2ccccc21", "note": "(stereo not given)", "Potency": "19.5 µM (active)"},
      {"compound": "CC(=O)OCC(=O)[C@@]1(O)CC[C@H]2[C@@H]3CCC4=CC(=O)CC[C@]4(C)[C@H]3C(=O)C[C@@]21C", "Potency": "3.89 µM (active)"},
      {"compound": "CN(C)CC[C@@H](c1ccc(Cl)cc1)c1ccccn1", "Potency": "9.52 µM (active)"},
      {"compound": "COc1ccc(S(=O)(=O)Nc2nnc(CC(C)C)s2)cc1", "Potency": "inactive"},
      {"compound": "CC1(C)CO[C@@H](CC(=O)O)CN1", "Potency": "inactive"},
      {"compound": "C[C@H]1O[C@@H](n2cc(F)c(=O)[nH]c2=O)[C@H](O)[C@@H]1O", "Potency": "inactive"},
      {"compound": "C[C@]12CC[C@@H]3c4ccc(O)cc4CC[C@H]3[C@@H]1CC[C@@H]2OC(=O)CCC1CCCC1", "Potency": "inactive"},
      {"compound": "O=C(O)CN1C(=O)c2cccc3cccc(c23)C1=O", "Potency": "inactive"},
      {"compound": "CCC(=O)Nc1ccc(O)cc1", "Potency": "inactive"},
      {"compound": "CN1[C@@H]2CC[C@H]1CC(OC(=O)C(O)c1ccccc1)C2", "note": "(stereo not given in full)", "Potency": "inactive"},
      {"compound": "CCCCC(CC)COC(=O)c1ccccc1O", "note": "(stereo not given)", "Potency": "inactive"},
      {"compound": "NC(=O)NC(=O)Cc1ccccc1", "Potency": "inactive"},
      {"compound": "N[C@H](C(=O)O)c1ccc(O)cc1", "Potency": "inactive"},
      {"compound": "CC(COc1ccccc1)NC(C)C(O)c1ccc(O)cc1", "note": "(stereo not given)", "Potency": "0.617 µM (active)"},
      {"compound": "O=C(Oc1ccccc1C(=O)O)c1ccccc1O", "Potency": "inactive"},
      {"compound": "CN(C)CCN(Cc1ccccc1)c1ccccn1", "Potency": "0.174 µM (active)"},
      {"compound": "Cc1ccc(C(C)C)cc2c(C)ccc1-2", "Potency": "inactive"}
    ]}
  ]
}
